From PubChem BioAssay (NCI) come the findings set out here.

A short description of assay [1]: NCI Yeast Anticancer Drug Screen. Data for the rad50 strain (AID 155).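 Note: 0% = growth of vehicle-only cultures of the same strain.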 Particulars: S. cerevisiae rad50 strain growth inhibition, stronger effect = higher value. The gist of the method: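 DNA repair mutant yeast, compound exposure, growth read-out; inhibition is taken relative to vehicle.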
Assay [2] is described as follows: NCI Yeast Anticancer Drug Screen. Data for the mec2-1 strain (AID 157). Particulars: S. cerevisiae mec2-1 strain, stronger effect = higher value. The gist of the method:
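Vehicle-treated cultures served as reference for growth inhibition of compound-exposed mec2-1 yeast.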

Assay [3] in a line: NCI Yeast Anticancer Drug Screen. Data for the sgs1 mgt1 strain (AID 161).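 Note: 0% = growth of cultures given vehicle only.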 Particulars: S. cerevisiae sgs1 mgt1 strain, stronger effect = higher value. The gist of the method:
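Genetically altered yeast, compound exposure, growth inhibition relative to vehicle.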

A short description of assay [4]: NCI Yeast Anticancer Drug Screen. Data for the cln2 rad14 strain (AID 165).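 Note: 0% = growth equal to vehicle treated cultures.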 Particulars: S. cerevisiae cln2 rad14 strain, stronger effect = higher value. The gist of the method: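 Each compound was tested on cln2 rad14 yeast. Inhibition of growth was calculated against vehicle-exposed controls.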
Assay [5] in a line: NCI Yeast Anticancer Drug Screen. Data for the bub3 strain (AID 167). Conditions: S. cerevisiae bub3 mutant strain, stronger effect = higher value. The gist of the method:
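In this screen, a yeast mutant lacking normal mitotic checkpoint function is challenged with compound. Relative growth versus vehicle gives the inhibition value.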

Assay [6] in a line: NCI Yeast Anticancer Drug Screen. Data for the mlh1 rad18 strain (AID 175). Particulars: S. cerevisiae mlh1 rad18 strain growth inhibition, stronger effect = higher value. The gist of the method: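 Vehicle-treated cultures served as the reference for growth inhibition in a yeast strain carrying DNA damage repair alterations exposed to each compound.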
Setting [7] is: at 5.0 µM (retest, dose inferred, filed as 0.5).
[8] abbreviates: at 50.0 µM (retest, dose inferred, filed as 5.0).

SMILES strings stand for the structures. Where “and” joins values, the source holds several entries; their conditions need not be identical. Equal entries are not always repeated. This is part of a sample that, as a whole, favours compounds with a hit. Of some 79,000 tested, about 15% had one in any assay. Where a structure was tested more than once in an assay, its records may differ in their call. Calls of active or inactive are those of the source. Cut-off read from the data, not from the text of the source: active = growth inhibition above about 70%; inactive = the rest.

In the case of `OC(CN1CCCCC1)c1cc(-c2ccc(Cl)cc2)nc2cc(Cl)ccc12` (stereo not drawn), the growth inhibition in assay [1] (setting [7]) was -6% (inactive); in assay [1] (setting [8]), 99% (active); in assay [1] (at 50.0 µM), 90.5% (active); in assay [2] (setting [7]), -13% (inactive); in assay [2] (setting [8]), 100% (active); in assay [2] (at 50.0 µM), 92.7% (active). Moreover, the growth inhibition is -4% (inactive) in assay [3] (setting [7]); 100% (active) in assay [3] (setting [8]); 99.5% (active) in assay [3] (at 50.0 µM); -7% (inactive) in assay [4] (setting [7]); 99% (active) in assay [4] (setting [8]); 95.6% (active) in assay [4] (at 50.0 µM). In addition, the growth inhibition was -7% (inactive) in assay [5] (setting [7]); 99% (active) in assay [5] (setting [8]); 99.4% (active) in assay [5] (at 50.0 µM); 18% (inactive) in assay [6] (setting [7]); 99% (active) in assay [6] (setting [8]); 99.2% (active) in assay [6] (at 50.0 µM).

Turning to `O=C(Nc1cccc2c(OC(=O)C(Cl)Cl)c(N=Nc3ccc(S(=O)(=O)Nc4nccs4)cc3)cc(N=Nc3ccc(S(=O)(=O)Nc4nccs4)cc3)c12)C(Cl)Cl` (tested in a mixture with another compound), the growth inhibition was 93% (active) and 21% (inactive) in assay [1] (setting [7]); 6% (inactive) and 87% (active) in assay [1] (setting [8]); 71.8% (active) and 25.1% (inactive) in assay [1] (at 50.0 µM); 95% (active) and 10% (inactive) in assay [2] (setting [7]); 39% (inactive) and 90% (active) in assay [2] (setting [8]); 62% (inactive) and 38.1% (inactive) in assay [2] (at 50.0 µM). Also, the growth inhibition in assay [3] (setting [7]) is 94% (active) and 19% (inactive); in assay [3] (setting [8]), 29% (inactive) and 88% (active); in assay [3] (at 50.0 µM), 67.2% (inactive) and 18.3% (inactive); in assay [4] (setting [7]), 93% (active) and 29% (inactive); in assay [4] (setting [8]), 34% (inactive) and 88% (active); in assay [4] (at 50.0 µM), 56.5% (inactive) and 31.9% (inactive). The growth inhibition in assay [5] (setting [7]) was 90% (active) and 22% (inactive); in assay [5] (setting [8]), 41% (inactive) and 88% (active); in assay [5] (at 50.0 µM), 50.2% (inactive) and 47.1% (inactive); in assay [6] (setting [7]), 85% (active) and 35% (inactive); in assay [6] (setting [8]), -14% (inactive) and 83% (active); in assay [6] (at 50.0 µM) it was 81.3% (active) and 39.8% (inactive).

On to `CC1=C(C(=O)Nc2c(C)cccc2C)C(c2ccc3c(c2)OCO3)C(C(=O)Nc2c(C)cccc2C)=C(C)N1`, for which the growth inhibition in assay [1] (setting [7]) is 25% (inactive); in assay [1] (setting [8]), 25% (inactive); in assay [1] (at 50.0 µM), 81.9% (active); in assay [2] (setting [7]), 19% (inactive); in assay [2] (setting [8]) it was 19% (inactive); in assay [2] (at 50.0 µM), 86.9% (active). In addition, the growth inhibition in assay [3] (setting [7]) was 4% (inactive); in assay [3] (setting [8]) it was 4% (inactive); in assay [3] (at 50.0 µM), 85.7% (active); in assay [4] (setting [7]), 16% (inactive); in assay [4] (setting [8]), 16% (inactive); in assay [4] (at 50.0 µM), 79.5% (active). Further, the growth inhibition was 6% (inactive) in assay [5] (setting [7]); 6% (inactive) in assay [5] (setting [8]); 87.5% (active) in assay [5] (at 50.0 µM); 7% (inactive) in assay [6] (setting [7]); 7% (inactive) in assay [6] (setting [8]); 82.7% (active) in assay [6] (at 50.0 µM).

For the molecule `C[C@H](CCC(=O)O)[C@H]1CC[C@H]2[C@@H]3[C@H](O)C[C@@H]4C[C@H](O)CC[C@]4(C)[C@H]3CC[C@]12C`, the growth inhibition in assay [1] (setting [7]) was 24% (inactive); in assay [1] (setting [8]), 94% (active); in assay [1] (at 50.0 µM), 90% (active); in assay [2] (setting [7]), -14% (inactive); in assay [2] (setting [8]) it was 96% (active); in assay [2] (at 50.0 µM) it was 91.3% (active). Also, the growth inhibition in assay [3] (setting [7]) was 9% (inactive); in assay [3] (setting [8]), 96% (active); in assay [3] (at 50.0 µM), 92.3% (active); in assay [4] (setting [7]), 19% (inactive); in assay [4] (setting [8]), 96% (active); in assay [4] (at 50.0 µM) it was 90.2% (active). Also, the growth inhibition in assay [5] (setting [7]) is -3% (inactive); in assay [5] (setting [8]) it was 98% (active); in assay [5] (at 50.0 µM) it was 90.5% (active); in assay [6] (setting [7]) it was 6% (inactive); in assay [6] (setting [8]) it was 97% (active); in assay [6] (at 50.0 µM), 90.2% (active).

Consider `Oc1cc2c(cc1C(c1ccc3c(c1)OCO3)N1CCN(C(c3ccc4c(c3)OCO4)c3cc4c(cc3O)OCO4)CC1)OCO2` (stereo not drawn), for which the growth inhibition was 2% (inactive) in assay [1] (setting [7]); 98% (active) in assay [1] (setting [8]); 81.9% (active) in assay [1] (at 50.0 µM); -1% (inactive) in assay [2] (setting [7]); 99% (active) in assay [2] (setting [8]); 92.8% (active) in assay [2] (at 50.0 µM). Moreover, the growth inhibition in assay [3] (setting [7]) is 8% (inactive); in assay [3] (setting [8]), 98% (active); in assay [3] (at 50.0 µM) it was 78.2% (active); in assay [4] (setting [7]) it was 8% (inactive); in assay [4] (setting [8]), 49% (inactive); in assay [4] (at 50.0 µM), 24.4% (inactive). Further, the growth inhibition in assay [5] (setting [7]) is 2% (inactive); in assay [5] (setting [8]) it was -1% (inactive); in assay [5] (at 50.0 µM) it was 54.2% (inactive); in assay [6] (setting [7]), 3% (inactive); in assay [6] (setting [8]) it was 94% (active); in assay [6] (at 50.0 µM) it was 93.2% (active).

As for `COc1ccc(/C=C/C(=O)CCN2CCN(CCC(=O)/C=C/c3ccc(OC)cc3)CC2)cc1`, the growth inhibition in assay [1] (setting [7]) is 16% (inactive); in assay [1] (setting [8]), 99% (active); in assay [1] (at 50.0 µM), 81.7% (active); in assay [2] (setting [7]) it was -15% (inactive); in assay [2] (setting [8]), 99% (active); in assay [2] (at 50.0 µM) it was 90.7% (active). In addition, the growth inhibition in assay [3] (setting [7]) is -4% (inactive); in assay [3] (setting [8]) it was 99% (active); in assay [3] (at 50.0 µM), 90.2% (active); in assay [4] (setting [7]), -20% (inactive); in assay [4] (setting [8]), 99% (active); in assay [4] (at 50.0 µM), 29.9% (inactive). In addition, the growth inhibition in assay [5] (setting [7]) was -59% (inactive); in assay [5] (setting [8]) it was 99% (active); in assay [5] (at 50.0 µM), 87% (active); in assay [6] (setting [7]), -5% (inactive); in assay [6] (setting [8]) it was 98% (active); in assay [6] (at 50.0 µM), 91.5% (active).
